# Data taken from PubChem BioAssay (NCATS).
# Where “and” joins values, the source holds several entries; their conditions need not be identical. Equal entries are not always repeated. Inconclusive results are not listed. A call without a number means that no potency is given here. Calls of active or inactive are those of the source. Unless noted, calls come from the whole dose curve.
# Experiments:
# [1] = Cell Viability - LYMP2-014 (AID 983; active = well fitted curve in the direction sought with a large enough effect; an effect the other way counts as inactive or inconclusive; note: nearly all actives have a fitted effect of over 50% in size)
# Summary of the method: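 Intracellular ATP loss, read by luciferase luminescence, measures acute cytotoxicity after 24 h compound exposure of lymphoblastoid LYMP2-014 cells (2500/well, 37 C). Concentration-response data fitted to the Hill equation for AC50.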
# [2] = Cell Viability - LYMP2-016 (AID 984; active = well fitted curve in the direction sought with a large enough effect; an effect the other way counts as inactive or inconclusive; note: nearly all actives have a fitted effect of over 55% in size)
# Summary of the method: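 Cytotoxicity was scored by luminescent ATP content (CellTiter-Glo) after 24 h compound exposure at 37 C of a human lymphoblastoid line at 2500 cells/well. Concentration-response data were fitted to the Hill equation for AC50.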
# [3] = Cell Viability - LYMP2-018 (AID 985; active = well fitted curve in the direction sought with a large enough effect; an effect the other way counts as inactive or inconclusive; note: nearly all actives have a fitted effect of over 50% in size)
# Summary of the method: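 Viability read as CellTiter-Glo luminescence (cellular ATP) after 24 hr compound exposure at 37 C of 2500 LYMP2-018 lymphoblastoid cells/well, pre-plated 5 hr. Hill-equation modelling gave AC50.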
# [4] = Cell Viability - LYMP2-020 (AID 986; active = well fitted curve in the direction sought with a large enough effect; an effect the other way counts as inactive or inconclusive; note: nearly all actives have a fitted effect of over 55% in size)
# Summary of the method: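 Cytotoxicity in qHTS format: luminescent ATP readout from CellTiter-Glo after 24 h compound exposure at 37 C in complete medium. LYMP2-020 lymphoblastoid cells were seeded at 2500/well; concentration-response data fitted to the Hill equation for AC50.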
# [5] = Cell Viability - LYMP2-022 (AID 987; active = well fitted curve in the direction sought with a large enough effect; an effect the other way counts as inactive or inconclusive; note: nearly all actives have a fitted effect of over 55% in size)
# Summary of the method: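 Cytotoxicity read as decreased cellular ATP (CellTiter-Glo luminescence, 30 min room temperature) after 24 hours compound exposure of 2500 lymphoblastoid LYMP2-022 cells/well at 37 C. Concentration-response data fitted with standard Hill equation for AC50.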
# [6] = Cell Viability - LYMP2-024 (AID 988; active = well fitted curve in the direction sought with a large enough effect; an effect the other way counts as inactive or inconclusive; note: nearly all actives have a fitted effect of over 60% in size)
# Summary of the method: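 Cytotoxicity was taken as a decrease in ATP (CellTiter-Glo luminescence) after 24 hr compound exposure at 37 C of LYMP2-024 lymphoblastoid cells, 2500 cells/well. Concentration-response data were fitted to the Hill equation to give AC50.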
# [7] = Cell Viability - LYMP2-026 (AID 989; active = well fitted curve in the direction sought with a large enough effect; an effect the other way counts as inactive or inconclusive; note: nearly all actives have a fitted effect of over 50% in size)
# Summary of the method: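 Cytotoxicity read as ATP-dependent luminescence (CellTiter-Glo, 30 min room temperature) after 24 h compound treatment at 37 C. LYMP2-026 lymphoblastoid line seeded at 2500 cells/well; AC50 derived by standard Hill equation.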
# [8] = Cell Viability - LYMP1-002 - Assay at 24 hr (AID 993; active = well fitted curve in the direction sought with a large enough effect; an effect the other way counts as inactive or inconclusive)
# Summary of the method: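 qHTS cytotoxicity at 24 h: CellTiter-Glo ATP luminescence in lymphoblastoid line LYMP1-002 incubated with compound at 37 °C. Concentration-response modeled with the Hill equation for AC50; tetraoctylammonium bromide served as positive control.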
# [9] = Cell Viability - LYMP1-002 - Assay at 40 hr (AID 994; active = well fitted curve in the direction sought with a large enough effect; an effect the other way counts as inactive or inconclusive; note: nearly all actives have a fitted effect of over 60% in size)
# Summary of the method: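 Cytotoxicity was read as loss of cellular ATP (CellTiter-Glo luminescence) after 40 hr compound exposure at 37 C of 2500 LYMP1-002 lymphoblastoid cells per well. Concentration-response data were fitted with the standard Hill equation to give AC50.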
# [10] = qHTS Assay for Lipid Storage Modulators (AID 1519); details: Drosophila S3 cells, BODIPY lipid droplet/cell ratio, laser cytometry, cells loaded with oleic acid
# Summary of the method: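 Cells seeded at 5,000 per well were treated with compounds over a concentration series and loaded with oleic acid (400 uM, as added). Lipid droplet fluorescence (488 nm excitation, 500-530 nm channel) was read by laser-scanning cytometry and normalized to 20 uM Triacsin C.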
# [11] = qHTS Assay for Identification of Small Molecule Inducers of Hypoxia Response (AID 2120; active = well fitted curve in the direction sought with a large enough effect in the signal ratio, with a control signal flat, not every such curve was filed as active; the % refers to the signal ratio)
# Summary of the method: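 Reporter induction read as the CCF4 blue/green (460nm/530nm) emission ratio after 2.5 h dye loading at room temperature. ME-180 HRE-beta-lactamase cells received titrated compounds for 17 h at 37 degrees Celsius; AC50 values derived.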
# [12] = molecular target: Ubiquitin carboxyl-terminal hydrolase 1 (Homo sapiens) (UniProt O94782); assay: Inhibitors of USP1/UAF1: Pilot qHTS (AID 504865; active = well fitted curve in the direction sought with a large enough effect; an effect the other way counts as inactive or inconclusive; note: potency is the fitted concentration of half-maximal effect; nearly all actives have a fitted effect of over 35% in size)
# Sequence of Ubiquitin carboxyl-terminal hydrolase 1 (Homo sapiens) (O94782 whole entry, looked up): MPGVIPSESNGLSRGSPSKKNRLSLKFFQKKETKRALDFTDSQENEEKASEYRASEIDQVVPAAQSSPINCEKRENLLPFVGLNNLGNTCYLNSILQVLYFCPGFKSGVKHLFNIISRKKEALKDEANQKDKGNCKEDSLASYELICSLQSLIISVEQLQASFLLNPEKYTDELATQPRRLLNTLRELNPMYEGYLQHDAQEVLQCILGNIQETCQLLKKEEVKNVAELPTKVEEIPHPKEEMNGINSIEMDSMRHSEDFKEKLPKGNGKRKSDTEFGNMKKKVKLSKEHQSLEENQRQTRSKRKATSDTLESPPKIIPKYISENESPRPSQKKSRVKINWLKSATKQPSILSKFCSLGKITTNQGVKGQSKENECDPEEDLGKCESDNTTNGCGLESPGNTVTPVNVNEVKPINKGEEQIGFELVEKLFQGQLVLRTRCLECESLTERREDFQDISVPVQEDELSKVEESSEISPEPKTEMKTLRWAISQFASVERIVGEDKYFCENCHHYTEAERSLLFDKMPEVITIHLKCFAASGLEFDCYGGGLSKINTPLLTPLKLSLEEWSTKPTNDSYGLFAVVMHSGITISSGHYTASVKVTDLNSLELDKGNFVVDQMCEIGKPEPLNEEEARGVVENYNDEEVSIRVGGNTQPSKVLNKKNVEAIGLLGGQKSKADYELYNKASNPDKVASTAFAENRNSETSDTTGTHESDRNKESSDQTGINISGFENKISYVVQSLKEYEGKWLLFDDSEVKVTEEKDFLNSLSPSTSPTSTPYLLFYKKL
# Summary of the method: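 Deubiquitinase activity followed as kinetic rhodamine fluorescence release from 150 nM Ub-Rho. 1 nM USP1/UAF1 with compound, after 15 min room-temperature preincubation, in HEPES pH 7.8 buffer containing TCEP, EDTA, BSA and Tween-20.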
# [13] = molecular target: Estrogen receptor (Homo sapiens) (UniProt P03372); assay: qHTS assay for small molecule agonists of estrogen receptor alpha signaling (AID 588514); note: nearly all actives have a fitted effect of over 70% in size
# Sequence of Estrogen receptor (Homo sapiens) (P03372 whole entry, looked up): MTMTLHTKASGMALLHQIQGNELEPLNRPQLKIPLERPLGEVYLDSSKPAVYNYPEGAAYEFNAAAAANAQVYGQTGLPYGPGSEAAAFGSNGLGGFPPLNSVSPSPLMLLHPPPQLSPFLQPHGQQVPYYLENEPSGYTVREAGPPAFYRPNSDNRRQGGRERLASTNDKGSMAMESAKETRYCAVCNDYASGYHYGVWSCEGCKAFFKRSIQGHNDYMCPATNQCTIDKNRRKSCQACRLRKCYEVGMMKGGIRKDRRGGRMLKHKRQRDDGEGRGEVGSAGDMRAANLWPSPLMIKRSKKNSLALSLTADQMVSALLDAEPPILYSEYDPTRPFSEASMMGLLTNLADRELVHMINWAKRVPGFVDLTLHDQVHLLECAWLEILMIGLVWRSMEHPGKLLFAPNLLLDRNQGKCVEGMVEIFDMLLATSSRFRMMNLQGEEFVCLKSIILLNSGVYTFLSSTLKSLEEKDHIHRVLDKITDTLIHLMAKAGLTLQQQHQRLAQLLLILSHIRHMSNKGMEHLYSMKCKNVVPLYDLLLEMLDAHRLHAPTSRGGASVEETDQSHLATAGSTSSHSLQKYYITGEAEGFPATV
# Summary of the method: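 EC50 and efficacy came from Hill fits of beta-lactamase reporter signal (CCF4 dye, 2 h at room temperature) scaled between DMSO and 20 nM 17-beta-estradiol. Agonist mode: HEK293 ER-alpha-UAS-bla cells in charcoal/dextran-stripped serum medium, 18 h compound exposure at 37 C.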
# [14] = molecular target: Bile acid receptor (Homo sapiens) (UniProt Q96RI1); assay: qHTS assay for small molecule antagonists of farnesoid X receptor signaling (AID 588526); note: potency is the fitted concentration of half-maximal effect
# Sequence of Bile acid receptor (Homo sapiens) (Q96RI1 whole entry, looked up): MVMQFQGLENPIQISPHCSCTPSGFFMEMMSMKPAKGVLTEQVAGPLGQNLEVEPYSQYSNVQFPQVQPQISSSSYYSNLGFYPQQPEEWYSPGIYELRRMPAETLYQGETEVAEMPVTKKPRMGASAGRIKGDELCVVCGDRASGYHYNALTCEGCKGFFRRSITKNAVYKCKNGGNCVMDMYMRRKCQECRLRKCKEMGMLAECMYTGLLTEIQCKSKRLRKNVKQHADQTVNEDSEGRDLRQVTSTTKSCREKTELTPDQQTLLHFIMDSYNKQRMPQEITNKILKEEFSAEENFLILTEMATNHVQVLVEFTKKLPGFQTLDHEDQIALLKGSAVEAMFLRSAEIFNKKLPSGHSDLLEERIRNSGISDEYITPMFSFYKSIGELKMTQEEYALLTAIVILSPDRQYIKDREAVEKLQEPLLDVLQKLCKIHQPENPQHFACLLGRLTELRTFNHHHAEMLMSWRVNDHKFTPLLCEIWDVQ
# Summary of the method: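 Beta-lactamase reporter antagonist mode: HEK293T FXR-UAS-bla cells, titrated compound, CDCA stimulation, 16 h 37 C, CCF4 dye 2 h RT. Data normalized to CDCA 50 uM and DMSO; Hill-fit IC50.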
# [15] = molecular target: Bile acid receptor (Homo sapiens) (UniProt Q96RI1); assay: qHTS assay for small molecule agonists of farnesoid X receptor signaling (AID 588527); details: HEK293T FXR-UAS-bla, beta-lactamase ratio, 16 h; activation: stronger effect = higher value
# Summary of the method: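 Agonist-mode beta-lactamase reporter in GeneBLAzer FXR-UAS-bla HEK293T cells, titration up to 92 uM, 16 h exposure at 37 C, CCF4 fluorescence. Response scaled to DMSO (0%) and 100 uM chenodeoxycholic acid (100%), then Hill-fitted for EC50 and efficacy.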
# [16] = molecular target: Glucocorticoid receptor (Homo sapiens) (UniProt P04150); assay: qHTS assay for small molecule agonists of glucocorticoid receptor signaling (AID 588532; active = well fitted curve in the direction sought with a large enough effect in the signal ratio, with a control signal flat; the % refers to the signal ratio); details: HeLa MMTV-bla, beta-lactamase ratio, agonist, 18 h; stronger effect = higher value; percent of dexamethasone control, DMSO zero
# Sequence of Glucocorticoid receptor (Homo sapiens) (P04150 whole entry, looked up): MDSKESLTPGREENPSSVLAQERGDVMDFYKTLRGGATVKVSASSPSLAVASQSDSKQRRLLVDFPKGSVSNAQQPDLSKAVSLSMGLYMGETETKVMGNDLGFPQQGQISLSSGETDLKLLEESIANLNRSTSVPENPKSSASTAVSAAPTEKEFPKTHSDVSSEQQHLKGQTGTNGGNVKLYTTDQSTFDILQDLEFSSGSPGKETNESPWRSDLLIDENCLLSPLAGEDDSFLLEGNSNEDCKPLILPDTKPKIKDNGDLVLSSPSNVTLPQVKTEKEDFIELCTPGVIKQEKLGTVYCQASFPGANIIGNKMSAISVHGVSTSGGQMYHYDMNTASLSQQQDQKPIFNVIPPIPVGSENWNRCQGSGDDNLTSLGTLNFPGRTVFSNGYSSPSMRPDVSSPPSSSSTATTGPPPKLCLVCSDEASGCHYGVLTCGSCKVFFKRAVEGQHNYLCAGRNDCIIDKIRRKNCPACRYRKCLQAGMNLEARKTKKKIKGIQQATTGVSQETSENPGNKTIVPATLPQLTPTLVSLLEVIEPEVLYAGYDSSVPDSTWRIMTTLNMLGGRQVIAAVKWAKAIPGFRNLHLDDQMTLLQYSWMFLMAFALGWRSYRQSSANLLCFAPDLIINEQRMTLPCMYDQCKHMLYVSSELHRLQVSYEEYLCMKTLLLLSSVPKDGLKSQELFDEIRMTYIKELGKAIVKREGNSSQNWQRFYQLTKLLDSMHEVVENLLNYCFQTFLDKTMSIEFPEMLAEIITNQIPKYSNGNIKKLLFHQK
# Summary of the method: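 Using MMTV-bla HeLa cells in medium with 1% stripped FBS and 25 mM HEPES, compounds were titrated and incubated overnight-length (18 h). Beta-lactamase cleavage of CCF4 was quantified by dual-emission fluorescence.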
# [17] = molecular target: Vitamin D3 receptor (Homo sapiens) (UniProt P11473); assay: qHTS assay for small molecule antagonists of vitamin D receptor signaling (AID 588541);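 note: receptor activated by calcitriol during compound treatment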
# Sequence of Vitamin D3 receptor (Homo sapiens) (P11473 whole entry, looked up): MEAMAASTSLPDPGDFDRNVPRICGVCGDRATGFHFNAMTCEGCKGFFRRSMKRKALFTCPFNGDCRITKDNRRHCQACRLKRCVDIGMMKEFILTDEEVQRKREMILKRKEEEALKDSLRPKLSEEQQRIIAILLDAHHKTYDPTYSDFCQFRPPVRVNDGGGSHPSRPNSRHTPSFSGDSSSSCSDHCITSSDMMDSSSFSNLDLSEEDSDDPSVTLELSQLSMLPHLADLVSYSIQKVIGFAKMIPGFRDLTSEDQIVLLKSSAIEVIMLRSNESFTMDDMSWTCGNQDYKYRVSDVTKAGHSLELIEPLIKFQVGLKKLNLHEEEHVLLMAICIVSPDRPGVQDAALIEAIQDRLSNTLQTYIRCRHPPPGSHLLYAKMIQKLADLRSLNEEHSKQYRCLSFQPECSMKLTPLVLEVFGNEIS
# Summary of the method: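 Antagonist-mode beta-lactamase reporter assay: HEK293T VDR-UAS-bla cells were exposed to titrated compound alongside 1-alpha,25-dihydroxyvitamin D3 at 3 nM final for 16 h. Values were normalized to the 50 nM agonist control and DMSO basal, with IC50 and efficacy from Hill equation fits.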
# [18] = molecular target: Vitamin D3 receptor (Homo sapiens) (UniProt P11473); assay: qHTS assay for small molecule agonists of vitamin D receptor signaling (AID 588543)
# Summary of the method: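 Agonist-mode beta-lactamase reporter: HEK293T VDR-UAS-bla cells in charcoal-stripped 2% FBS, compound series 16 h 37 C, CCF4 2 h RT. EC50 from Hill fit, scaled against DMSO and 50 nM calcitriol control.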
# [19] = qHTS assay for small molecule agonists of retinoid X receptor alpha signaling (AID 588544); details: HEK293T RXRa-UAS-bla, beta-lactamase reporter, 18 h; 530 nm emission
# [20] = molecular target: Retinoic acid receptor RXR-alpha (Homo sapiens) (UniProt P19793); assay: as above
# Sequence of Retinoic acid receptor RXR-alpha (Homo sapiens) (P19793 whole entry, looked up): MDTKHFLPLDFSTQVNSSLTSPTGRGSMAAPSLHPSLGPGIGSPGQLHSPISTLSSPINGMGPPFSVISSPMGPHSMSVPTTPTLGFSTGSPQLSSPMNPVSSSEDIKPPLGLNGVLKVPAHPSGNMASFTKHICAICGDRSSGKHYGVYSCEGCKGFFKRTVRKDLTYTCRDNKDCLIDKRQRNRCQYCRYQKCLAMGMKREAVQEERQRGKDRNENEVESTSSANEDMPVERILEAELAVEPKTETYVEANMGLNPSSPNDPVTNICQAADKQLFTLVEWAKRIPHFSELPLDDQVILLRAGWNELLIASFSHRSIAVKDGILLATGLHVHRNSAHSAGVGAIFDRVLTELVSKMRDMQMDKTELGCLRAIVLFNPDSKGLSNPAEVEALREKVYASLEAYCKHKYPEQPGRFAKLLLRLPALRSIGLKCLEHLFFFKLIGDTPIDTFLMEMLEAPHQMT
# [21] = molecular target: Thyroid hormone receptor beta (Homo sapiens) (UniProt P10828); assay: qHTS assay for small molecule agonists of thyroid hormone receptor beta signaling (AID 588545)
# Sequence of Thyroid hormone receptor beta (Homo sapiens) (P10828 whole entry, looked up): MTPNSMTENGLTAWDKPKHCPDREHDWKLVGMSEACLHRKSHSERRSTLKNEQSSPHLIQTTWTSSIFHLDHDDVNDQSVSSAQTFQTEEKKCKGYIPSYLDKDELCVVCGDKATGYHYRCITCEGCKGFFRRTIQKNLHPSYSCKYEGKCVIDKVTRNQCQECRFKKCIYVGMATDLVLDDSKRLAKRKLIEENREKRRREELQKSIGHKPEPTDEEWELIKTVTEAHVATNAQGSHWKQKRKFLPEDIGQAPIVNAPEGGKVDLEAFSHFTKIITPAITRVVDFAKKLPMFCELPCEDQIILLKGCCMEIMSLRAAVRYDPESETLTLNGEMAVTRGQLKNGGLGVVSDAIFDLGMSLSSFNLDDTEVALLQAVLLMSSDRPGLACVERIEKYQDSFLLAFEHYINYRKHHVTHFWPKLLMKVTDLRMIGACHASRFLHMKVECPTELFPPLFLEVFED
# Summary of the method: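 Cells (2500/well) were seeded, incubated 4 hrs at 37 C, dosed with a compound series, incubated 18 hrs, loaded with CCF4 dye for 2 hrs at RT, then read for fluorescence. Data were scaled between DMSO (0%) and 10 nM T3 (100%).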
# [22] = qHTS assay for small molecule antagonists of retinoid X receptor alpha signaling (AID 588546); details: HEK293T RXRa-UAS-bla, beta-lactamase ratio, antagonist mode; measured here: W530 green channel, cytotoxicity proxy;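 note: cells stimulated with 9-cis-retinoic acid as agonist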
# Summary of the method: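 Beta-lactamase reporter inhibition, read as CCF4 fluorescence ratio (ex 405, em 460/530 nm) after 2 h at RT. HEK293T UAS-bla cells, 2500/well, were stimulated with 9-cis-RA at 500 or 100 nM final alongside test compound for 18 h at 37 C.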
compound,measurement,setting,value
Oc1c(Cl)c(Cl)c(Cl)c(Cl)c1Cl,outcome,[1],inactive
same,outcome,[2],inactive
same,outcome,[3],inactive
same,outcome,[4],inactive
same,outcome,[5],inactive
same,outcome,[6],inactive
same,outcome,[7],inactive
same,outcome,[8],inactive
same,Potency,[9],inactive
same,"activity change, negative = inhibition",[10]; at 57.5 µM (top of the series),-4.15% (inactive)
same,max response,[10]; measured here: cell count channel max response,-3.69%
same,max response,[10]; measured here: lipid channel max response,-7.5%
same,outcome,[11],inactive
same,Potency,[12],79.4 µM (active)
same,Potency,[13],inactive
same,Potency,[14],25.1 µM (active)
same,activation,[15],0.631% (inactive) and 4.93% (inactive)
same,activation,[16],-3.18% (inactive)
same,outcome,[17],inactive
same,Potency,[18],inactive
same,max response,[19],19.6%
same,outcome,[20],inactive
same,Potency,[21],inactive
same,max response,[22],-15.3% and -8.92%
